The results in this text go back to PubChem BioAssay (NCATS).

“And” between values parts separate entries of the source, which are not always exact repeats. Equal entries are not always repeated. Results filed as inconclusive are left out. The source made the active and inactive calls. Calls come from the whole dose curve; as a rule, active = well fitted inhibition curve with a large enough effect; inconclusive = small, poorly fitted or top-dose-only effect; inactive = flat fitted curve, though single readings scatter.
% is set by controls: 0 for no effect and ±100 for the full control effect.

The test system of this experiment is KB-3-1. Description: Cytotoxic Profiling of Annotated Libraries Using Quantitative High-Throughput Screening (AID 1296008). Note: nearly all actives have a fitted effect of over 60% in size. Particulars: Five cell lines viability, CellTiter-Glo ATP luminescence, 48-72 h; max response: active compounds read low. The gist of the method: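 Compounds were pin-transferred onto cells and incubated 48 or 72 hr at 37 degree Celsius, 95% humidity. CellTiter-Glo was added, plates sat 10 min at room temperature, then ATP-coupled luminescence was imaged as the viability read-out.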
For `O[C@@H]([C@H](O)[C@H](O)CBr)[C@H](O)CBr`, the max response was -3.83% (inactive).
Take `COC(=O)CC[C@H](N)C(=O)O`: the max response was 0.526% (inactive).
For the compound `CCCOc1cc(N)ccc1C(=O)OCCN(CC)CC`, the max response is -11.4% (inactive).
With `CC1CCCCN1CCCOC(=O)c1ccccc1` (centres undefined), the max response was 7.8% (inactive).
For the compound `O=C1[O][Bi][O]c2ccccc21`, the max response was -7.6% (inactive).
As for `CO[C@H]1C[C@H](O[C@H]2[C@H](C)[C@@H](O[C@@H]3O[C@H](C)C[C@H](N(C)C)[C@H]3O)[C@@H](C)C[C@]3(CO3)C(=O)[C@H](C)[C@@H](O)[C@@H](C)[C@@H](C)OC(=O)[C@@H]2C)O[C@@H](C)[C@@H]1O`, the max response was 3.86% (inactive).
For the compound `CC(C)(CO)[C@@H](O)C(=O)NCCC(=O)NCCSSCCNC(=O)CCNC(=O)[C@H](O)C(C)(C)CO`, the max response was -0.241% (inactive).
Take `CC(C)CN(C[C@@H](O)[C@H](Cc1ccccc1)NC(=O)O[C@@H]1CCOC1)S(=O)(=O)c1ccc(N)cc1`: the max response is 0.899% (inactive).
Then `CC(=O)OCC(=O)[C@@]1(O)CC[C@H]2[C@@H]3CCC4=CC(=O)CC[C@]4(C)C3=CC[C@@]21C`, with -7.13% (inactive); and `CN[C@H](CC(C)C)C(=O)N[C@H]1C(=O)N[C@@H](CC(N)=O)C(=O)N[C@H]2C(=O)N[C@H]3C(=O)N[C@H](C(=O)N[C@@H](C(=O)O)c4cc(O)cc(O)c4-c4cc3ccc4O)[C@H](O)c3ccc(c(Cl)c3)Oc3cc2cc(c3O[C@@H]2O[C@H](CO)[C@@H](O)[C@H](O)[C@H]2O[C@H]2C[C@](C)(N)C(O)[C@H](C)O2)Oc2ccc(cc2Cl)[C@H]1O` (some centres undefined), with 9.66% (inactive) and -29.2% (inactive); and `CO[C@H]1C[C@H](O[C@@H]2/C(C)=C/C[C@@H]3C[C@@H](C[C@]4(CC[C@H](C)[C@@H](C5CCCCC5)O4)O3)OC(=O)[C@@H]3C=C(C)/C(=N/O)[C@H]4OC/C(=C\C=C\[C@@H]2C)[C@]43O)O[C@@H](C)[C@@H]1O`, with -1.21% (inactive).
Then `Cc1cc(O)c2c(c1)O[C@@]1(C)CC[C@H]3C(C)(C)CCCC34CO[C@@H]2[C@H]41` (some centres undefined), with -3.47% (inactive).
With `OCCN1CCN(CC/C=C2/c3ccccc3Sc3ccc(Cl)cc32)CC1` the figure was 6.68% (inactive).
With `NC(=O)OCC(O)COc1ccc(Cl)cc1` (centres undefined), the max response was 15.4% (inactive).
Then `CC(C)(CO)[C@@H](O)C(=O)NCCCC(=O)O`, with -10.7% (inactive); and `O=C1CC[C@@H](C(=O)N[C@H]2C[C@@H]2c2ccccc2)N1`, with -13% (inactive).
Take `CCCCCCCCCCCC(=O)OC[C@@H](O)C1OC[C@H](O)[C@H]1O` (some centres undefined): the max response is 3.33% (inactive).
As for `C=CC[C@@H]1/C=C(\C)C[C@H](C)C[C@H](OC)[C@H]2O[C@@](O)(C(=O)C(=O)N3CCCC[C@H]3C(=O)O[C@H](/C(C)=C/[C@@H]3CC[C@@H](O)[C@H](OC)C3)[C@H](C)[C@@H](O)CC1=O)[C@H](C)C[C@@H]2OC`, the max response was 2.3% (inactive).
With `CC(O)[C@H]1CC[C@H]2[C@@H]3CC[C@@H]4C[C@@H](O)CC[C@]4(C)[C@H]3CC[C@]12C` (some centres undefined) the figure was -16.3% (inactive).
`CCOC(=O)c1cc(-c2ccccc2)nc2ccc(C)cc12`: the max response is 3.5% (inactive).
Take `NCC[C@H](O)C(=O)N[C@@H]1C[C@H](N)[C@@H](O[C@H]2O[C@H](CN)CC[C@H]2N)[C@H](O)[C@H]1O[C@H]1O[C@H](CO)[C@@H](O)[C@H](N)[C@H]1O`: the max response was 4.22% (inactive).
With `C[Se]CC[C@H](N)C(=O)O` the figure was 0.415% (inactive); with `OC[C@H]1O[C@@](CO)(O[C@H]2O[C@H](CO)[C@@H](O)[C@H](O)[C@H]2O)[C@@H](O)[C@@H]1O`, 8.24% (inactive).
As to `CS(=O)(=O)c1ccc([C@@H](O)[C@@H](COC(=O)CN)NC(=O)C(Cl)Cl)cc1`, the max response is -15.1% (inactive).
As to `FC(F)(F)COCC(F)(F)F`, the max response is -9.66% (inactive).
For the compound `N#Cc1ccc2c(c1)N(CCCN1CCC(O)CC1)c1ccccc1S2`, the max response was 1.4% (inactive).
For the compound `ClC(Cl)Cl`, the max response is 3.29% (inactive).
Then `c1ccc2cc(C3=NCCN3)ccc2c1`, with -9.97% (inactive).
With `CC(C)C[C@H](NC(=O)[C@@H](COC(C)(C)C)NC(=O)[C@H](Cc1ccc(O)cc1)NC(=O)[C@H](CO)NC(=O)[C@H](Cc1c[nH]c2ccccc12)NC(=O)[C@H](Cc1cnc[nH]1)NC(=O)[C@@H]1CCC(=O)N1)C(=O)N[C@@H](CCCN=C(N)N)C(=O)N1CCC[C@H]1C(=O)NNC(N)=O`, the max response was -3.63% (inactive) and -15.5% (inactive).
